Screens deposited in PubChem BioAssay by National Center for Advancing Translational Sciences (NCATS).
In the library only some 17% were active in any assay of this set; here they are far more common.
TDP1 cell noCPT = qHTS for Inhibitors of human tyrosyl-DNA phosphodiesterase 1 (TDP1): qHTS in cells in absence of CPT. DT40 Tdp1-/- hTDP1 cells, no CPT, ATP luminescence, 48 h. Potency, µM (series often up to 46.2 µM), for the others: at the top dose activity change, negative = growth inhibition, actives largely listed as inhibitors. hit rate 15% among 420,000. AID 686978, 2013; note: % is set by controls: 0 for no effect and ±100 for the full control effect; nearly all actives have a fitted effect of over 55% in size
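Readout: luminescence from CellTiter-Glo after 30 min in the dark at RT. Cells: DT40 Tdp1-/- with stable hTDP1, 400/well. Exposure: compounds alone, ≥48 hr, 37 °C.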
TGFb inhibitor = qHTS for Inhibitors of TGF-b. HepG2 CAGA-GFP TGF-b/SMAD3 reporter, GFP fluorescence, 18 h; TGF-beta stimulated, 500 pg/mL final. Potency, µM (series often up to 46.1 µM), for inactives: at the top dose activity, negative = inhibition, most hits filed as inhibitors. hit rate 1.2% among 410,000. AID 588855, 2011; note: % is set by controls: 0 for no effect and ±100 for the full control effect; nearly all actives have a fitted effect of over 65% in size
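HEPG2 CAGA-GFP, 1000 cells/well; 2 h settle, 37 C; cpd via pin tool; TGF-b 500 pg/mL final; 18 h, 37 C; GFP imaging ex488/em500-530; %Activity normalised to -TGF-b and +DMSO controls; CRC fit, curve class.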
HT1080 IDH1KD tx = qHTS for induction of synthetic lethality in tumor cells producing 2HG: qHTS for the HT-1080-IDH1KD cell line | HT-1080 IDH1 knockdown viability, ATP luminescence, 48 h | Potency, µM (titrated, usually from 46.1 µM), without a hit: top-dose activity, negative = toxicity, hits mostly cytotoxic | hit rate 2% among 360,000 | AID 686971, 2013;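 note: 0% = DMSO wells and -100% = cell-free medium wells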
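CellTiter-Glo luminescence after 48 h compound exposure at 37 degrees C of IDH1-knockdown HT-1080 cells in 5% FBS RPMI. %Activity scaled between DMSO wells and cell-free media wells, with curves fitted and assigned curve classes.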
TDP1 cell CPT = qHTS for Inhibitors of human tyrosyl-DNA phosphodiesterase 1 (TDP1): qHTS in cells in presence of CPT. chicken DT40 Tdp1-/-;hTDP1 cells + 20 nM CPT, ATP luminescence, 48 h. Potency, µM (highest dose often 46.2 µM), inactives show at the highest dose activity change, negative = growth inhibition, usual class: inhibitors. hit rate 12% among 420,000. AID 686979, 2013; note: % is set by controls: 0 for no effect and ±100 for the full control effect; nearly all actives have a fitted effect of over 55% in size
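Chicken DT40 Tdp1-/- cells stably complemented with human TDP1 were seeded at 400 cells/well in medium containing 20 nM camptothecin, exposed to pin-transferred compounds, and grown at 37 °C for at least 48 hr. Viability was read as ATP luminescence.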
HepG2 tox = qHTS for Inhibitors of TGF-b: Cytotox Counterscreen; AID 588856, 2011; hit rate 0.76% among 410,000; HepG2 CAGA-GFP viability, ATP luminescence, 18 h; Potency, µM (top dose mostly 46.1 µM), inactives show top-dose activity change, negative = cytotoxicity, hits mostly cytotoxic
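CellTiter-Glo luminescence gave cytotoxicity after 18 hours at 37 degrees C. The cells were HepG2 CAGA-GFP in 1% FBS DMEM, stimulated with 500 pg/mL TGF-beta after compound addition. %Activity was normalised to no-cell wells (complete cell-killing) and DMSO (no toxicity), and curves were fitted and classified.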
HT1080-NT tox = qHTS for induction of synthetic lethality in tumor cells producing 2HG: qHTS for the HT-1080-NT fibrosarcoma cell line. hit rate 1.6% among 360,000. AID 686970, 2013. HT-1080-NT fibrosarcoma viability, CellTiter-Glo ATP luminescence, 48 h. Potency, µM (top dose mostly 46.1 µM), inactives show at the top dose activity, negative = less viability, actives largely listed as cytotoxic;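 note: NT is the 2HG producing partner of a matched IDH1 knockdown line; 0% = DMSO-treated cells and -100% = media-only wells without cells; nearly all actives have a fitted effect of over 55% in size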
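HT-1080-NT fibrosarcoma cells (2HG-overproducing), 750 cells/well in RPMI with 5% FBS, dosed after 2 h and incubated 48 h at 37C. CellTiter-Glo luminescence normalized to DMSO and no-cell wells; concentration-response curves fitted and classed.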
An asterisk follows results filed as active; ? = inconclusive; · = not tested or not shown; ! = a repeat was not active; [ ] = dose if it differs, or a comment. Calls come from the whole dose curve; as a rule, active = well fitted curve in the direction sought with a large enough effect; inconclusive = small, poorly fitted or top-dose-only effect, or another doubt; inactive = no such curve, though single readings can be large; an effect the other way counts as inactive or inconclusive. Potency is the fitted concentration of half-maximal effect.

SMILES | TDP1 cell noCPT | TGFb inhibitor | HT1080 IDH1KD tx | TDP1 cell CPT | HepG2 tox | HT1080-NT tox
COc1ccc(C2CC(c3ccccc3)=NN2C(=O)COC(=O)c2cccc(N)c2)cc1 (configuration not stated) | ? | ? | 3% | ? | -15% | ?
Cc1cc(C)nc(NN=C(c2ccccc2)c2ccccc2)n1 | 10µM* | 11µM* | 14% | 16µM* | -64% | 12%
Cc1ccc(S(=O)(=O)N2CCCC2CNC(=O)c2ccc(F)c(F)c2)cc1 (configuration not stated) | 18µM* | 7% | -3% | ? | -25% | 7%
CN(C)c1ncc(CN2CCC(CO)(CCCc3ccccc3)CC2)s1 | ? | 3% | 1% | -23% | -2% | 0%
Cc1ccc(C)c(NC(=S)NC(NC(=O)Cc2ccccc2)C(Cl)(Cl)Cl)c1 (configuration not stated) | -22% | -14% | ? | -2% | -21% | ?
COc1cc2ccccc2cc1C(=O)Nc1ccc(N2CCN(C)CC2)cc1 | ? | -14% | ? | ? | 13µM* | ?
CCc1ccc2[nH]c(=O)c(C(c3nnnn3CCOC)N3CCN(c4ccccc4)CC3)cc2c1 (configuration not stated) | 18µM* | 14% | -6% | ? | -1% | -3%
Cc1ccc(CCCNC(=O)C2CCC(=O)N(Cc3cccc(F)c3)C2)cc1 (configuration not stated) | ? | -19% | 9% | 5% | -54% | -20%
Cc1ccc(N2C(=O)CC(N3CCN(c4ccc(F)cc4)CC3)C2=O)c(C)c1 (configuration not stated) | -5% | -8% | 2% | -2% | -4% | 1%
COc1ccc(COCC(O)CN2CCC(C(N)=O)CC2)cc1OC (configuration not stated) | 3% | 2% | 6% | 16% | 7% | 7%
CC(NC(=O)C1CC1)C(c1cccs1)N1CCOCC1 (configuration not stated) | 5% | 2% | -4% | -10% | -5% | 2%
COc1ccccc1N1CCN(C(=O)CCCCCn2c(=S)[nH]c3cc4c(cc3c2=O)OCO4)CC1 | 10µM* | -4% | 2% | ? | -16% | -7%
Cc1ccc(C)c(N2CCN(S(=O)(=O)c3cn(C)c(C)n3)CC2)c1 | ? | 6% | · | ? | -24% | ·
Cc1ccc(-c2nc(NCCCO)c3ccccc3n2)cc1 | ? | -16% | ? | ? | -21% | ?
CCOC(=O)N1CCN(c2c(NCc3ccc(N(C)C)cc3)c(=O)c2=O)CC1 | -20% | 3% | -3% | -30% | -22% | 16%
Cc1cc(C(=O)CSc2nnc(-c3cccnc3)n2-c2ccccc2F)c(C)n1CC1CCCO1 (configuration not stated) | 23µM* | ? | 3% | -24% | 3% | 1%
CCCC(=O)Nc1nc(C)c(-c2csc(Nc3ccccc3OC)n2)s1 | ? | 1% | -9% | -28% | -2% | -5%
CC(=O)Nc1cc(-c2ccc(N3CCN(C)CC3)cc2)cn2c(-c3ccc(F)c(Cl)c3)cnc12 | ? | ? | 16µM* | 18µM* | -99% | 21µM*
COc1ccc(CC(=O)Nc2sc3c(c2C(N)=O)CCCC3)cc1OC | 18µM* | -12% | 0% | ? | 7% | -8%
Cc1ccc(C(C)C)c(OCC(=O)NCC(c2cccs2)N2CCOCC2)c1 (configuration not stated) | 13µM* | -20% | -3% | 26µM* | 8% | -21%
COc1ccc(C(=O)Nc2ccccc2C(=O)OCc2cc(=O)n3c4c(sc3n2)CCCC4)cc1 | ? | -13% | · | ? | -26% | ·
CCCCCn1c(=O)[nH]c2cc(C(=O)N3CCN(C(=O)OCC)CC3)ccc2c1=O | ? | 17% | 11% | ? | -14% | 8%
C(=C\c1ccnc2ccccc12)/c1cccs1 | ? | ? | · | ? | -30% | ·
CCOC(=O)c1nnn(CC(=O)NC(=O)Nc2cccc(CC)c2)c1C(=O)OCC | -6% | ? | 4% | ? | 11µM*! | -1%
Cc1cc(O)c(N=Cc2cc3c(cc2[N+](=O)[O-])OCO3)cc1C | 21µM* | ? | -12% | ? | -61% | 0%
SMILES | TDP1 cell noCPT | TGFb inhibitor | HT1080 IDH1KD tx | TDP1 cell CPT | HepG2 tox | HT1080-NT tox
COCCN(C(=O)c1ccc(OC2CCN(S(=O)(=O)N(C)C)CC2)cc1)C(C)C | 13µM* | -21% | -8% | ? | -2% | 1%
O=C(NC1CCCCC1)C(c1cccnc1)N(C(=O)CCl)c1ccc(F)cc1 (configuration not stated) | 0.58µM* | ? | 10µM* | 0.52µM* | -76% | 13µM*
Cc1cccc(C(=O)NCc2nc(-c3cccc(NC(=O)C4CCCN(C)C4)c3)oc2C)n1 (configuration not stated) | ? | · | · | 9%[9.04 µM] | · | ·
Cc1cc(-c2ccc(C)c(S(=O)(=O)NCC3CCN(Cc4ccccc4F)CC3)c2)on1 | 23µM* | ? | -23% | 18µM* | -24% | ?
C/C(=N\NC(=O)c1ccccc1F)c1ccc2c(c1)Nc1ccccc1S2 | 23µM* | ? | ? | 5.8µM* | -29% | -28%
COCCC1CCCCN1C(=O)c1cccc(OC2CCN(S(C)(=O)=O)CC2)c1 (configuration not stated) | 2% | -29% | 13% | 0% | -17% | 6%
CC1CC(Nc2ccccc2)c2ccccc2N1C(=O)c1ccccc1F (configuration not stated) | 1µM* | 0% | -7% | 1.8µM* | 20% | 2%
Cc1nc(NC(=O)C(C)(C)C)sc1-c1nc(N)sc1-n1cc(-c2ccccc2)nn1 | -23% | · | 10% | -1% | · | 3%
Cn1c(=O)c2c(nc(CN3CCN(c4cccc(Cl)c4)CC3)n2CCc2ccccc2)n(C)c1=O | 10µM* | ? | -25% | 13µM* | 2% | -28%
